# Data published in PubChem BioAssay (NCI).
# This is part of a sample that, as a whole, favours compounds with a hit. Of some 79,000 tested, about 15% had one in any assay. Unmarked numbers belong to inactive results. The source made the active and inactive calls. No stated cut-off is given here; in the data, active means growth inhibition above about 70%; inactive means the rest.
# Tests used:
# [1] = NCI Yeast Anticancer Drug Screen. Data for the rad52 strain (AID 147);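 further: 0% = growth of vehicle-treated control cultures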; settings: S. cerevisiae rad52 mutant growth inhibition, hits give high values
# Outline: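 Growth of repair-deficient yeast cells was compared between compound-treated and vehicle-treated cultures to give percent inhibition.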
# [2] = NCI Yeast Anticancer Drug Screen. Data for the wt1 strain (AID 149);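 further: 0% = growth of vehicle-treated wt1 cultures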; settings: S. cerevisiae wt1 strain (SPY 50644) growth inhibition, hits give high values
# Outline: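 Measured: growth of wt1 yeast under compound versus vehicle treatment, reported as inhibition.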
# [3] = NCI Yeast Anticancer Drug Screen. Data for the rad50EPP+ strain (AID 151);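 further: 0% = growth of vehicle-treated control cultures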; settings: S. cerevisiae rad50 mutant strain, hits give high values
# Outline: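 Measured: growth inhibition of rad50EPP+ yeast. Reference: vehicle-treated controls. Screen uses strains with defined genetic alterations in DNA damage repair or cell cycle control.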
# [4] = NCI Yeast Anticancer Drug Screen. Data for the mgt1 strain (AID 153); settings: S. cerevisiae mgt1 mutant growth inhibition, hits give high values
# Outline: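 Compounds were applied to mgt1 mutant yeast, and growth was then compared against vehicle-treated control cultures to give percent inhibition.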
# [5] = NCI Yeast Anticancer Drug Screen. Data for the rad50 strain (AID 155);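 further: 0% = growth of vehicle-only cultures of the same strain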; settings: S. cerevisiae rad50 strain growth inhibition, hits give high values
# Outline: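 Growth of the mutant yeast was measured after compound exposure and referenced to vehicle-treated cultures.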
# [6] = NCI Yeast Anticancer Drug Screen. Data for the mec2-1 strain (AID 157); settings: S. cerevisiae mec2-1 strain, hits give high values
# Outline: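 Compounds were applied to mec2-1 yeast cells. Their growth was then compared with that of vehicle-treated cultures to give growth inhibition.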
# [7] = NCI Yeast Anticancer Drug Screen. Data for the rad14 strain (AID 159);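 further: 0% = growth of vehicle-treated control cultures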; settings: S. cerevisiae rad14 strain growth inhibition, hits give high values
# Outline: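 Here, inhibition of yeast growth was measured after compound exposure, using a strain with a genetic defect in DNA damage repair and vehicle-treated cultures as the reference.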
# [8] = NCI Yeast Anticancer Drug Screen. Data for the sgs1 mgt1 strain (AID 161);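 further: 0% = growth of cultures given vehicle only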; settings: S. cerevisiae sgs1 mgt1 strain, hits give high values
# Outline: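 Growth of a repair-deficient yeast mutant was monitored after compound treatment and expressed as inhibition relative to vehicle-treated cultures.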
# [9] = NCI Yeast Anticancer Drug Screen. Data for the CLN2oe strain (AID 163);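 further: 0% = growth of vehicle-only control cultures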; settings: S. cerevisiae CLN2oe strain, hits give high values
# Outline: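 Cells of an engineered yeast line with disturbed cell-cycle regulation are treated with compound. Inhibition of growth is then calculated relative to the vehicle-treated reference.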
# [10] = NCI Yeast Anticancer Drug Screen. Data for the cln2 rad14 strain (AID 165);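 further: 0% = growth equal to vehicle treated cultures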; settings: S. cerevisiae cln2 rad14 strain, hits give high values
# Outline: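 Strain: cln2 rad14 yeast, altered in cell cycle control and DNA damage repair. Read-out: growth inhibition vs vehicle.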
# [11] = NCI Yeast Anticancer Drug Screen. Data for the bub3 strain (AID 167); settings: S. cerevisiae bub3 mutant strain, hits give high values
# Outline: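 Whole-cell yeast assay. The mutant strain was incubated with compounds, and growth inhibition was determined by comparison with vehicle-treated cells.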
# [12] = NCI Yeast Anticancer Drug Screen. Data for the wt2 strain (AID 169);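 further: 0% = growth of vehicle-treated yeast cultures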; settings: S. cerevisiae wt2 strain growth inhibition, hits give high values
# Outline: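 Growth of compound-treated yeast is measured and expressed as inhibition relative to vehicle-only controls.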
# [13] = NCI Yeast Anticancer Drug Screen. Data for the mlh1 strain (AID 171);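 further: 0% = growth of vehicle-treated control cultures of the same strain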; settings: S. cerevisiae mlh1 strain growth inhibition, hits give high values
# Outline: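 Test agents were incubated with yeast bearing a defined DNA damage repair or cell cycle control alteration; values are growth inhibition normalised to vehicle-treated cultures.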
# [14] = NCI Yeast Anticancer Drug Screen. Data for the sgs1 strain (AID 173);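 further: 0% = growth of vehicle-only control cultures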; settings: S. cerevisiae sgs1 mutant, hits give high values
# Outline: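 Strain with an altered DNA repair or cell cycle pathway exposed to compound. Growth then measured. Value = inhibition versus vehicle control.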
# [15] = NCI Yeast Anticancer Drug Screen. Data for the mlh1 rad18 strain (AID 175); settings: S. cerevisiae mlh1 rad18 strain growth inhibition, hits give high values
# Outline: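 A repair-deficient yeast strain is exposed to test compound, and growth is scored relative to vehicle-treated controls.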
# [16] = NCI Yeast Anticancer Drug Screen. Data for the rad18 strain (AID 177); settings: S. cerevisiae rad18 mutant growth inhibition, hits give high values
# Outline: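 DNA-repair-defective yeast; compound treatment; growth inhibition scored against vehicle.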
# [17] = at 5.0 µM (retest, dose inferred, filed as 0.5)
# [18] = at 50.0 µM (retest, dose inferred, filed as 5.0)
compound,measurement,setting,value
N#CC(C#N)=NNc1ccc(S(=O)(=O)O)cc1,growth inhibition,[1]; at 1.2 µM,-6%
same,growth inhibition,[1]; at 3.7 µM,3%
same,growth inhibition,[1]; at 11.0 µM,4%
same,growth inhibition,[1]; at 33.0 µM,14%
same,growth inhibition,[1]; at 100.0 µM,4%
same,growth inhibition,[2]; at 1.2 µM,-19%
same,growth inhibition,[2]; at 3.7 µM,-18%
same,growth inhibition,[2]; at 11.0 µM,-19%
same,growth inhibition,[2]; at 33.0 µM,-14%
same,growth inhibition,[2]; at 100.0 µM,-3%
same,growth inhibition,[3]; at 1.2 µM,2%
same,growth inhibition,[3]; at 3.7 µM,2%
same,growth inhibition,[3]; at 11.0 µM,19%
same,growth inhibition,[3]; at 33.0 µM,-4%
same,growth inhibition,[3]; at 100.0 µM,9%
same,growth inhibition,[4]; at 1.2 µM,3%
same,growth inhibition,[4]; at 3.7 µM,1%
same,growth inhibition,[4]; at 11.0 µM,-3%
same,growth inhibition,[4]; at 33.0 µM,7%
same,growth inhibition,[4]; at 100.0 µM,9%
same,growth inhibition,[5]; at 1.2 µM,-20%
same,growth inhibition,[5]; at 3.7 µM,-27%
same,growth inhibition,[5]; [17],85% (active)
same,growth inhibition,[5]; at 11.0 µM,-25%
same,growth inhibition,[5]; at 33.0 µM,-26%
same,growth inhibition,[5]; [18],99% (active)
same,growth inhibition,[5]; at 50.0 µM,19.3%
same,growth inhibition,[5]; at 100.0 µM,-9%
same,growth inhibition,[6]; at 1.2 µM,-20%
same,growth inhibition,[6]; at 3.7 µM,-22%
same,growth inhibition,[6]; [17],93% (active)
same,growth inhibition,[6]; at 11.0 µM,-29%
same,growth inhibition,[6]; at 33.0 µM,-24%
same,growth inhibition,[6]; [18],99% (active)
same,growth inhibition,[6]; at 50.0 µM,17.7%
same,growth inhibition,[6]; at 100.0 µM,-28%
same,growth inhibition,[7]; at 1.2 µM,11%
same,growth inhibition,[7]; at 3.7 µM,13%
same,growth inhibition,[7]; at 11.0 µM,3%
same,growth inhibition,[7]; at 33.0 µM,2%
same,growth inhibition,[7]; at 100.0 µM,23%
same,growth inhibition,[8]; [17],-2%
same,growth inhibition,[8]; [18],32%
same,growth inhibition,[8]; at 50.0 µM,22.8%
same,growth inhibition,[9]; at 1.2 µM,-17%
same,growth inhibition,[9]; at 3.7 µM,-12%
same,growth inhibition,[9]; at 11.0 µM,-11%
same,growth inhibition,[9]; at 33.0 µM,-19%
same,growth inhibition,[9]; at 100.0 µM,-24%
same,growth inhibition,[10]; [17],0%
same,growth inhibition,[10]; [18],23%
same,growth inhibition,[10]; at 50.0 µM,17.9%
same,growth inhibition,[11]; at 1.2 µM,-30%
same,growth inhibition,[11]; at 3.7 µM,-29%
same,growth inhibition,[11]; [17],17%
same,growth inhibition,[11]; at 11.0 µM,-30%
same,growth inhibition,[11]; at 33.0 µM,-29%
same,growth inhibition,[11]; [18],28%
same,growth inhibition,[11]; at 50.0 µM,24.1%
same,growth inhibition,[11]; at 100.0 µM,-26%
same,growth inhibition,[12]; at 1.2 µM,-15%
same,growth inhibition,[12]; at 3.7 µM,-18%
same,growth inhibition,[12]; at 11.0 µM,-6%
same,growth inhibition,[12]; at 33.0 µM,-17%
same,growth inhibition,[12]; at 100.0 µM,-7%
same,growth inhibition,[13]; at 1.2 µM,3%
same,growth inhibition,[13]; at 3.7 µM,5%
same,growth inhibition,[13]; at 11.0 µM,5%
same,growth inhibition,[13]; at 33.0 µM,11%
same,growth inhibition,[13]; at 100.0 µM,41%
same,growth inhibition,[14]; at 1.2 µM,-8%
same,growth inhibition,[14]; at 3.7 µM,-9%
same,growth inhibition,[14]; at 11.0 µM,-7%
same,growth inhibition,[14]; at 33.0 µM,10%
same,growth inhibition,[14]; at 100.0 µM,11%
same,growth inhibition,[15]; [17],63%
same,growth inhibition,[15]; [18],100% (active)
same,growth inhibition,[15]; at 50.0 µM,20.6%
same,growth inhibition,[16]; at 1.2 µM,2%
same,growth inhibition,[16]; at 3.7 µM,-6%
same,growth inhibition,[16]; at 11.0 µM,5%
same,growth inhibition,[16]; at 33.0 µM,1%
same,growth inhibition,[16]; at 100.0 µM,2%
O=C1NC(=O)c2ccc([N+](=O)[O-])c3cccc1c23,growth inhibition,[1]; at 1.2 µM,11%
same,growth inhibition,[1]; at 3.7 µM,27%
same,growth inhibition,[1]; at 11.0 µM,36%
same,growth inhibition,[1]; at 33.0 µM,56%
same,growth inhibition,[1]; at 100.0 µM,73% (active)
same,growth inhibition,[2]; at 1.2 µM,-12%
same,growth inhibition,[2]; at 3.7 µM,32%
same,growth inhibition,[2]; at 11.0 µM,25%
same,growth inhibition,[2]; at 33.0 µM,24%
same,growth inhibition,[2]; at 100.0 µM,36%
same,growth inhibition,[3]; at 1.2 µM,45%
same,growth inhibition,[3]; at 3.7 µM,51%
same,growth inhibition,[3]; at 11.0 µM,65%
same,growth inhibition,[3]; at 33.0 µM,78% (active)
same,growth inhibition,[3]; at 100.0 µM,81% (active)
same,growth inhibition,[4]; at 1.2 µM,11%
same,growth inhibition,[4]; at 3.7 µM,18%
same,growth inhibition,[4]; at 11.0 µM,20%
same,growth inhibition,[4]; at 33.0 µM,30%
same,growth inhibition,[4]; at 100.0 µM,49%
same,growth inhibition,[5]; at 1.2 µM,7%
same,growth inhibition,[5]; at 3.7 µM,13%
same,growth inhibition,[5]; [17],-15%
same,growth inhibition,[5]; at 11.0 µM,20%
same,growth inhibition,[5]; at 33.0 µM,47%
same,growth inhibition,[5]; [18],55%
same,growth inhibition,[5]; at 50.0 µM,64.5%
same,growth inhibition,[5]; at 100.0 µM,65%
same,growth inhibition,[6]; at 1.2 µM,11%
same,growth inhibition,[6]; at 3.7 µM,20%
same,growth inhibition,[6]; [17],-36%
same,growth inhibition,[6]; at 11.0 µM,20%
same,growth inhibition,[6]; at 33.0 µM,35%
same,growth inhibition,[6]; [18],23%
same,growth inhibition,[6]; at 50.0 µM,33.5%
same,growth inhibition,[6]; at 100.0 µM,72% (active)
same,growth inhibition,[7]; at 1.2 µM,-2%
same,growth inhibition,[7]; at 3.7 µM,5%
same,growth inhibition,[7]; at 11.0 µM,21%
same,growth inhibition,[7]; at 33.0 µM,55%
same,growth inhibition,[7]; at 100.0 µM,79% (active)
same,growth inhibition,[8]; [17],-8%
same,growth inhibition,[8]; [18],23%
same,growth inhibition,[8]; at 50.0 µM,68.8%
same,growth inhibition,[9]; at 1.2 µM,-2%
same,growth inhibition,[9]; at 3.7 µM,-1%
same,growth inhibition,[9]; at 11.0 µM,3%
same,growth inhibition,[9]; at 33.0 µM,17%
same,growth inhibition,[9]; at 100.0 µM,68%
same,growth inhibition,[10]; [17],24%
same,growth inhibition,[10]; [18],68%
same,growth inhibition,[10]; at 50.0 µM,72.2% (active)
same,growth inhibition,[11]; at 1.2 µM,28%
same,growth inhibition,[11]; at 3.7 µM,43%
same,growth inhibition,[11]; [17],2%
same,growth inhibition,[11]; at 11.0 µM,39%
same,growth inhibition,[11]; at 33.0 µM,55%
same,growth inhibition,[11]; [18],79% (active)
same,growth inhibition,[11]; at 50.0 µM,51.9%
same,growth inhibition,[11]; at 100.0 µM,67%
